Measurements reported in the supplement of paper PMC6555819.

Assays:
Assay in all cases: PBM binding z-score (relative to random genomic background probes); higher = stronger binding; sequences stand for … in GC…GCGATTGACAGCGTAGAATGAAGG
[1] = test system: FXR:RXRa (NR concentration 270 nM, RXRa partner concentration 90 nM)
Procedure, shortened: (§1)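 Binding z-scores were set against random background probes. The data came from custom Agilent 4×180K protein-binding microarrays carrying double-stranded probes with 34-nt variable regions, incubated 1 h with ligand-free nuclear receptor dimers. Partner-specific antibodies detected binding, and scanned fluorescence was regression-normalized.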

[2] = test system: LXRa:RXRa (NR concentration 270 nM, RXRa partner concentration 90 nM)
Procedure, shortened: as §1

[3] = test system: LXRa homodimer (NR concentration 270 nM)
Procedure, shortened: as §1

[4] = test system: LXRb:RXRa (NR concentration 270 nM, RXRa partner concentration 90 nM)
Procedure, shortened: as §1

[5] = test system: LXRb homodimer (NR concentration 270 nM)
Procedure, shortened: as §1

[6] = test system: PPARa:RXRa (NR concentration 270 nM, RXRa partner concentration 90 nM)
Procedure, shortened: as §1

[7] = test system: PPARg:RXRa (NR concentration 180 nM, RXRa partner concentration 90 nM)
Procedure, shortened: as §1

[8] = test system: PPARg:RXRa 270nM:90nM, anti-RXR (NR concentration 270 nM, RXRa partner concentration 90 nM)
Procedure, shortened: as §1

[9] = test system: PPARg:RXRa 30nM:10nM, anti-RXR (NR concentration 30 nM, RXRa partner concentration 10 nM)
Procedure, shortened: as §1

[10] = test system: PPARg:RXRa 90nM:30nM, anti-RXR (NR concentration 90 nM, RXRa partner concentration 30 nM)
Procedure, shortened: as §1

Sequence | PBM binding z-score [1] | PBM binding z-score [2] | PBM binding z-score [3] | PBM binding z-score [4] | PBM binding z-score [5] | PBM binding z-score [6] | PBM binding z-score [7] | PBM binding z-score [8] | PBM binding z-score [9] | PBM binding z-score [10]
TCGAGTAGGTTAGTCGGGGCATTTAGCCAACATA | 0.338 | 0.346 | -0.167 | 0.722 | -0.677 | 0.819 | -0.0847 | 0.976 | 1.17 | 1.04
CCTAGCAGGCCAGGGTCACTCAGGCATTTCGCTT | 1.73 | 1.43 | -0.738 | 1.49 | -0.994 | 2.75 | 0.469 | 1.25 | -0.561 | 0.308
TCATATATGTAAACAGGTGAAAGTCCGTAAGTTA | 0.999 | 1.09 | 0.211 | 1.51 | 0.115 | 1.84 | 1.67 | 2.97 | 3.81 | 3.19
TACACAGGGTCAAAGGCCAGAGTACGAATGTCGA | 6.94 | 5.94 | 1.96 | 4.44 | 1.69 | 5.95 | 7.46 | 7.03 | 4.73 | 6.42
ACTAGCAGGCCAAGGGTCGCTCAAGATTAGTCCG | -0.247 | 0.0805 | -0.567 | 0.0881 | -0.965 | 2.36 | 4.99 | 6.2 | 3.7 | 5.95
CGAAAGAGGGCATGAGTTGATAGCAAATGCCGAT | 0.277 | 0.423 | -0.431 | 0.0383 | -0.529 | 1.7 | 1.14 | 1.19 | 0.0878 | 0.644
CCTACTGGGCCACGAAAGGTCATGGATTCAGTGA | 3.62 | 5.06 | 3.79 | 4.07 | 0.209 | 4.97 | 4.97 | 5.27 | 2.28 | 4.77
CCGACTGGGGCAGAGGTTACCATACTCAGTACGA | 0.287 | 0.761 | -0.0955 | 1.34 | -1.08 | 3.62 | 8.22 | 7.57 | 6.11 | 7.57
TCTTTTAGATCAGCAGGTTAAGAAAGCTGGCCAA | 0.304 | 0.549 | -0.247 | 0.44 | 0.139 | 0.889 | -0.5 | 1.65 | 3.33 | 2.36
CCAACTAGGTCACGAAAGGTCAAAGTCGAATGAC | 7.46 | 8.21 | 7.89 | 7.27 | 2.78 | 6.63 | 9.92 | 8.01 | 5.92 | 8.18
TGTCAAAGTTCAAAGGTAACGGAAGTATCCACAC | 7.08 | 6.74 | 4.4 | 4.82 | 1.8 | 6.04 | 8.79 | 7.85 | 5.15 | 7.21
CCTGACGGGTCACGAGGTTATAGCACGACGAGCG | 5.64 | 4.17 | 0.355 | 3.29 | -0.286 | 5.34 | 5.73 | 5.6 | 1.87 | 3.91
TCTGCTAGGTCAGTTGGTCAGCTTACGAGCTGCC | 0.94 | 0.456 | -0.755 | 0.14 | 0.216 | 1.29 | 0.177 | 1.69 | 0.977 | 1.39
CGTCCAAGGTCAGCAGGTCAGGGAAAGCGACGTG | 5.75 | 3.75 | 0.358 | 3.11 | -0.252 | 4.79 | 4.23 | 4.7 | 1.38 | 3.21
ATCGAAAGGACGTGAGGTGAGTATACAGAAAGGC | -0.29 | -0.461 | -0.29 | -0.468 | -0.162 | -0.116 | 0.724 | -0.318 | 0.185 | -0.252
AGTCAAAGTTCATCTAGGTAACGTGAGATATGCT | 6.5 | 5.85 | 4.89 | 3.81 | 1.73 | 4.76 | 6.65 | 6.18 | 3.58 | 5.42
ATCGCTAGGTAAGACTCAGTTCAGTGAAGAACGC | -0.617 | -0.685 | -0.587 | -0.734 | -0.581 | -0.45 | -0.14 | -0.615 | -0.356 | -0.686
ATCTCTAGGTAAAGATAGTTCAGTGCATGCAAAT | 0.301 | 4 | 0.693 | 0.899 | 0.443 | 0.697 | 0.357 | 0.286 | 0.0573 | 0.225
CCTTACGGGTCAGTCCAGGTTATAGCATCGGAGT | 3.69 | 3.88 | 0.251 | 1.74 | -0.12 | 2.85 | 1.11 | 1.64 | 0.319 | 0.821
TCATATAGGTAAAGGTGAAAATCGAACGATATGA | 1.01 | 1.19 | -0.224 | 1.35 | 0.0615 | 3.15 | 4.11 | 4.4 | 4.25 | 4.59
CCTCAGAGGACAGAAGGTCAGAGCTGTCCGCTTT | 1.31 | 1.63 | -0.13 | 1.24 | -0.707 | 2.19 | 0.358 | 0.634 | -0.132 | 0.513
CGAACGAGGGCATGAGATGATAGCAAATGCCGAT | 0.416 | 0.173 | 0.0308 | -0.0144 | -0.705 | 1.22 | 1.5 | 0.73 | 0.325 | 0.278
GCGACTGGGGCATCAGCAGATTACCATAACTTAA | -0.359 | -0.612 | -0.401 | 0.0496 | -0.549 | 0.511 | 1.02 | 0.488 | -0.24 | 0.0962
CAAACTAGGGCAAGAGGTCAAAGTCCGCTTCCCG | 5.03 | 5.04 | 4.65 | 4.67 | 0.677 | 5.74 | 8.05 | 6.92 | 5.45 | 6.96
ACAGACAGATGAGTGAAGGTAACTCAGCTGGACG | 0.536 | -0.0158 | -0.336 | -0.328 | -0.174 | -0.0253 | 0.883 | 0.561 | 0.259 | 0.0616
